The text below walks through data of PubChem BioAssay (NCI).

About 83,000 compounds went through this panel and 20% of them were active in at least one assay; those are over-represented in the sample as a whole.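 Assay: single dose, 48 h. Readout: percent growth (0 = no net growth; negative = cell death). Active: <10.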 Unmarked numbers belong to inactive results. Activity calls are given as the source filed them.

The subject of one assay is HCT-116 colon. Kind of assay: NCI-60 one-dose screen, 48 h (100 = growth as untreated, 0 = no growth, -100 = all killed). Particulars: 10 µM unless noted.
In the case of `COC(=O)c1ccc2[nH]c(O)c(C(=Nc3ccc(N(C)C(=O)CN4CCN(C)CC4)cc3)c3ccc([N+](=O)[O-])cc3)c2c1`, the growth was 20.4%.
On the same count and under the same terms, to `O=C(O)c1ccc(-c2nn(-c3ccc(C(=O)O)cc3)cc2CNc2ccc(Br)cc2)cc1` belongs 101%.
Still for that read-out and setting: to `COC(=O)c1ccc2[nH]c(O)c(C(=Nc3ccc(N(C)C(=O)CN4CCN(C)CC4)cc3)c3ccc(N)cc3)c2c1` belongs 41.4%.
Still for that read-out and setting: to `COC(=O)c1ccc(C(=Nc2ccc(N(C)C(=O)CN3CCN(C)CC3)cc2)c2c(O)[nH]c3ccc(C(=O)OC)cc23)cc1` belongs 10.9%; to `Cc1ccc(C(C)C)c(OCc2ccc(C(=O)N/N=C/c3cccc(O)c3O)cc2)c1`, 20.4%.
For `O=C1Nc2c(c(=O)n(-c3ccccc3)c3ccccc23)C(c2ccc(Cl)cc2)N1` (stereo not given), the growth was 56.2%.
For `O=c1c2c(c3ccccc3n1-c1ccccc1)NC(=S)NC2c1ccccc1` (stereo not given), the growth was 96.1%.
With `COC(=O)c1ccc2[nH]c(O)c(C(=Nc3ccc(N(C)C(=O)CN4CCN(C)CC4)cc3)c3ccc(CCO)cc3)c2c1`, the growth is 9.37% (active).
On the same count and under the same terms, to `Clc1ccc(N/N=C(\c2ccccc2)c2ccccn2)nc1` belongs 2.71% (active); to `c1ccc(Nc2ncc3c(n2)-c2cccn2CC3)cc1`, 92%; to `C=CCC(CCC(CC=C)C(=O)OCC)C(=O)OCC` (stereo not given), 100%.
Same read-out and setting: to `CC(=O)OC1/C=C\CC/C=C\C1` (stereo not given) belongs 107%.
On the same count and under the same terms, to `CCN(CC)CCCNc1c2ccc(Cl)cc2nc2ccc(OC)cc12` belongs -4.77% (active); to `COc1cc(-c2nn(-c3ccc(NC(=O)Nc4cc(C(F)(F)F)cc(C(F)(F)F)c4)cc3)cc2-c2ccncc2)ccc1Cl`, -11% (active).
In the case of `CC(=O)Nc1nc(C)c(C(=O)NN)s1`, the growth is 94.7%.
The same measure, in the same setting: to `CC/C(=N\Nc1nc2ccccc2n1C)c1ccccn1` belongs 11.7%; to `CC(=O)OCC1O[C@@H](OC(C)=O)[C@@H](NC(=O)NS(=O)(=O)c2ccccc2)C(OC(C)=O)[C@@H]1OC(C)=O` (stereo not given in full), 108%.
Still for that read-out and setting: to `Cc1nc2c(nnn2-c2ccccc2)c2nc(-c3ccccc3)oc(=O)c12` belongs 101%; to `CCc1ccc(C(=Nc2ccc(N(C)C(=O)CN3CCN(C)CC3)cc2)c2c(O)[nH]c3ccc(C(=O)OC)cc23)cc1`, -67.9% (active).
Same read-out and setting: to `C=C[C@]1(C)C=C2C(=O)[C@@]3(O)OC[C@@]4(CCCC(C)(C)C43O)C2(O)C(O)C1` (stereo not given in full) belongs -79.6% (active).
With `CCOC(=O)c1c2c(cn1Cc1ccccc1)-c1oncc1CC2`, the growth was 90.5%.

The test system of another assay is HCC-2998 colon. The description is as above. The conditions noted are these: 10 µM unless noted.
For `O=C(Nc1ccc(-n2cc(-c3ccncc3)c(-c3ccc(Cl)c(O)c3)n2)cc1)c1cc(C(F)(F)F)cc(C(F)(F)F)c1`, the growth was 74.2%.
The same measure, in the same setting: to `COc1ccc(C2CC(=O)c3c(O)cc(OC4OC(COC5OC(C)C(O)C(O)C5O)C(O)C(O)C4O)cc3O2)cc1O` (stereo not given) belongs 129%; to `O=C(NCCNCCO)c1cc([N+](=O)[O-])cc([N+](=O)[O-])c1O`, 101%.
Same read-out and setting: to `O=Nc1ccc(O)c2ccccc12` belongs 68.4%; to `CC(=O)N1CCN(CCNC(=O)n2cc(-c3ccncc3)c(-c3ccc(O)c(Cl)c3)n2)CC1`, 118%; to `NC(=O)c1c(Nc2ccccc2)nn2cc(-c3nc4ccccc4s3)c(N)nc12`, 97.3%.
The same measure, in the same setting: to `CC(O)CN(CCO)CCN(CCO)CC(C)O` (stereo not given) belongs 109%; to `COC(=O)c1ccc2[nH]c(O)c(C(=Nc3ccc(N(C)C(=O)CN4CCN(C)CC4)cc3)c3ccc(OC)cc3)c2c1`, 30.8%.
`c1ccc(C(=NNc2nc3ccccc3o2)c2ccccn2)nc1`: the growth is 44.3%.
As for `COC(=O)C(Cc1cnc[nH]1)N1CC(=O)N2[C@@H](c3ccccc3)SC[C@H]2C1=O` (stereo not given in full), the growth was 99.6%.
On the same count and under the same terms, to `COC(=O)c1ccc2[nH]c(O)c(C(=Nc3ccc(N(C)C(=O)CN4CCN(C)CC4)cc3)c3ccc4c(c3)OCO4)c2c1` belongs 16%; to `Cc1ccc(NCc2cn(-c3ccc(C(=O)O)cc3)nc2-c2ccc(C(=O)O)cc2)cc1`, 101%; to `O=C(c1ccccc1)c1ccccc1-c1ccccc1`, 47.1%.
Take `CCCCCCC(C(=O)OCC)(C(=O)OCC)C1CCCCCC1`: the growth was 100%.
The same measure, in the same setting: to `COC(=O)c1ccc2[nH]c(O)c(C(=Nc3ccc(N(C)C(=O)CN4CCN(C)CC4)cc3)c3ccc([N+](=O)[O-])cc3)c2c1` belongs 66.7%; to `O=C1OC(c2ccc(-c3ccccc3)cc2)=C/C1=C/c1c2ccccc2cc2ccccc12`, 98.7%; to `O=C(O)c1ccc(-c2nn(-c3ccc(C(=O)O)cc3)cc2CNc2ccc(Br)cc2)cc1`, 102%.
Same read-out and setting: to `O=C(N/N=C\c1ccc(-c2ccc(Br)cc2)o1)c1cc2oc(-c3cccc(C(F)(F)F)c3)cc2[nH]1` belongs 85.5%.
The same measure, in the same setting: to `COC(=O)c1ccc2[nH]c(O)c(C(=Nc3ccc(N(C)C(=O)CN4CCN(C)CC4)cc3)c3ccc(N)cc3)c2c1` belongs 108%; to `COC(=O)c1ccc(C(=Nc2ccc(N(C)C(=O)CN3CCN(C)CC3)cc2)c2c(O)[nH]c3ccc(C(=O)OC)cc23)cc1`, 54.5%.
For `Cc1ccc(C(C)C)c(OCc2ccc(C(=O)N/N=C/c3cccc(O)c3O)cc2)c1`, the growth is 45.7%.
The same measure, in the same setting: to `O=C1Nc2c(c(=O)n(-c3ccccc3)c3ccccc23)C(c2ccc(Cl)cc2)N1` (stereo not given) belongs 61%.
On the same count and under the same terms, to `O=c1c2c(c3ccccc3n1-c1ccccc1)NC(=S)NC2c1ccccc1` (stereo not given) belongs 98.8%.
Still for that read-out and setting: to `COC(=O)c1ccc2[nH]c(O)c(C(=Nc3ccc(N(C)C(=O)CN4CCN(C)CC4)cc3)c3ccc(CCO)cc3)c2c1` belongs 53.2%; to `CCCCn1c(Cc2ccc(OC)cc2)nc2cc(OC)c(OC)cc2c1=O`, 98.1%.
For `Cc1[nH]n(C(=S)Nc2nc3cc(Cl)c(F)cc3s2)c(=O)c1N=Nc1ccc(F)c(Cl)c1`, the growth is 114%.
On the same count and under the same terms, to `Clc1ccc(N/N=C(\c2ccccc2)c2ccccn2)nc1` belongs 35.9%; to `c1ccc(Nc2ncc3c(n2)-c2cccn2CC3)cc1`, 47.5%; to `C=CCC(CCC(CC=C)C(=O)OCC)C(=O)OCC` (stereo not given), 113%.
The same measure, in the same setting: to `O=[N+]([O-])c1ccc(-c2ncc(-c3ccc(O)cc3O)[nH]2)cc1` belongs 123%.
Same read-out and setting: to `CC(=O)OC1/C=C\CC/C=C\C1` (stereo not given) belongs 129%.
For `CCN(CC)CCCNc1c2ccc(Cl)cc2nc2ccc(OC)cc12`, the growth was -68.1% (active).
As to `COc1cc(-c2nn(-c3ccc(NC(=O)Nc4cc(C(F)(F)F)cc(C(F)(F)F)c4)cc3)cc2-c2ccncc2)ccc1Cl`, the growth is -7.63% (active).
The same measure, in the same setting: to `CC(=O)Nc1nc(C)c(C(=O)NN)s1` belongs 84.2%; to `CC/C(=N\Nc1nc2ccccc2n1C)c1ccccn1`, 32.3%.
Same read-out and setting: to `CC(=O)OCC1O[C@@H](OC(C)=O)[C@@H](NC(=O)NS(=O)(=O)c2ccccc2)C(OC(C)=O)[C@@H]1OC(C)=O` (stereo not given in full) belongs 113%.
The same measure, in the same setting: to `Cc1nc2c(nnn2-c2ccccc2)c2nc(-c3ccccc3)oc(=O)c12` belongs 116%; to `CCc1ccc(C(=Nc2ccc(N(C)C(=O)CN3CCN(C)CC3)cc2)c2c(O)[nH]c3ccc(C(=O)OC)cc23)cc1`, -92% (active).
In the case of `CCOC(=O)c1c2c(cn1Cc1ccccc1)-c1oncc1CC2`, the growth is 111%.
